Experimental data: PubChem BioAssay (Tox21)
Inconclusive results are not listed. The source made the active and inactive calls. The call rests on the fitted dose curve; in most records, active means well fitted curve in the direction sought with a large enough effect in the repeat runs; inconclusive means weak or mixed curves; inactive means no such curve, though single readings can be large; an effect the other way counts as inactive or inconclusive.

Columns and labels:
[1] = A CellTox Green Cytotoxicity Assay to monitor cytotoxicity in HEK293 cells - 40 hour (AID 1224871); further: nearly all actives have a fitted effect of over 45% in size
Procedure, shortened: (§1)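 Seeding of HEK293 cells together with cytotoxicity dye preceded a 5 h incubation at 37 C/5% CO2. Test compounds in DMSO were then added and fluorescence monitored across 40 h.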

[2] = qHTS RealTime-Glo MT Cell Viability Assay in HEK293 cells - 16 hour (AID 1224872); further: top concentration of the series differs between compounds; nearly all actives have a fitted effect of over 50% in size
Procedure, shortened: (§2)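 Luminescence generated by NanoLuc from substrate produced by living HEK293 cells served as the viability signal. Each value reflects the reading at its stated time point during continuous 40 h compound exposure at 37 C.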

[3] = qHTS RealTime-Glo MT Cell Viability Assay in HepG2 cells - 8 hour (AID 1224873); further: nearly all actives have a fitted effect of over 55% in size
Procedure, shortened: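 Real-time viability: cells seeded at 600 per well together with NanoLuc and cell-permeant prosubstrate, compounds added after 5 h incubation. Luminescence tracked at 0, 8, 16, 24, 32 and 40 h of exposure.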

[4] = qHTS RealTime-Glo MT Cell Viability Assay in HEK293 cells - 40 hour (AID 1224874); conditions: RealTime-Glo luminescence; max response: hits give low values; further: nearly all actives have a fitted effect of over 50% in size
Procedure, shortened: (§3)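 Tox21 screen in HEK293 using RealTime-Glo MT chemistry, with cells and reagent co-dispensed. Luminescence proportional to viable cell number was captured at intervals during 40 h compound exposure at 37 C.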

[5] = A CellTox Green Cytotoxicity Assay to monitor cytotoxicity in HEK293 cells - 24 hour (AID 1224875); further: series mostly up to about 77 µM; nearly all actives have a fitted effect of over 45% in size
Procedure, shortened: as §1

[6] = A CellTox Green Cytotoxicity Assay to monitor cytotoxicity in HepG2 cells - 16 hour (AID 1224876); further: nearly all actives have a fitted effect of over 45% in size
Procedure, shortened: (§4)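 Nonlytic assay: viable cells exclude the dye, so fluorescence scales with cell death. HepG2 at 600 cells/well, compounds added after 5 h, signal read across 40 h.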

[7] = qHTS RealTime-Glo MT Cell Viability Assay in HepG2 cells - 32 hour (AID 1224877); further: nearly all actives have a fitted effect of over 55% in size
Procedure, shortened: (§5)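 Tox21 10K library screened in qHTS format on HepG2 cells carrying RealTime-Glo reagents. Compounds were added after a 5 h preincubation, and the luminescent signal from continuous culture was measured repeatedly during 40 h treatment.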

[8] = A CellTox Green Cytotoxicity Assay to monitor cytotoxicity in HepG2 cells - 24 hour (AID 1224878); further: nearly all actives have a fitted effect of over 45% in size
Procedure, shortened: as §4

[9] = A CellTox Green Cytotoxicity Assay to monitor cytotoxicity in HepG2 cells - 40 hour (AID 1224879); further: nearly all actives have a fitted effect of over 40% in size
Procedure, shortened: as §4

[10] = qHTS RealTime-Glo MT Cell Viability Assay in HEK293 cells - 0 hour (AID 1224880)
Procedure, shortened: as §3

[11] = A CellTox Green Cytotoxicity Assay to monitor cytotoxicity in HEK293 cells - 32 hour (AID 1224881); further: nearly all actives have a fitted effect of over 40% in size
Procedure, shortened: as §1

[12] = A CellTox Green Cytotoxicity Assay to monitor cytotoxicity in HepG2 cells - 0 hour (AID 1224882); further: nearly all actives have a fitted effect of over 35% in size
Procedure, shortened: as §4

[13] = A CellTox Green Cytotoxicity Assay to monitor cytotoxicity in HepG2 cells - 32 hour (AID 1224883); further: nearly all actives have a fitted effect of over 50% in size
Procedure, shortened: as §4

[14] = A CellTox Green Cytotoxicity Assay to monitor cytotoxicity in HEK293 cells - 8 hour (AID 1224884); further: nearly all actives have a fitted effect of over 35% in size
Procedure, shortened: as §1

[15] = qHTS RealTime-Glo MT Cell Viability Assay in HepG2 cells - 16 hour (AID 1224885); further: nearly all actives have a fitted effect of over 50% in size
Procedure, shortened: as §5

[16] = qHTS RealTime-Glo MT Cell Viability Assay in HEK293 cells - 8 hour (AID 1224887)
Procedure, shortened: as §3

[17] = A CellTox Green Cytotoxicity Assay to monitor cytotoxicity in HEK293 cells - 16 hour (AID 1224888); further: nearly all actives have a fitted effect of over 35% in size
Procedure, shortened: as §1

[18] = qHTS RealTime-Glo MT Cell Viability Assay in HepG2 cells - 0 hour (AID 1224889); further: nearly all actives have a fitted effect of over 50% in size
Procedure, shortened: as §5

[19] = A CellTox Green Cytotoxicity Assay to monitor cytotoxicity in HepG2 cells - 8 hour (AID 1224890); further: nearly all actives have a fitted effect of over 45% in size
Procedure, shortened: as §4

[20] = qHTS RealTime-Glo MT Cell Viability Assay in HEK293 cells - 24 hour (AID 1224886)
Procedure, shortened: as §2
On the % scale 0 is the no-effect control and ±100 the full control effect.

CCCCP(CCCC)CCCC
inactive: Potency [1] | Potency [2] | Potency [3] | max response [4] -4.34% | Potency [5] | Potency [6] | Potency [7] | Potency [8] | Potency [9] | outcome [10] | Potency [11] | outcome [12] | Potency [13] | Potency [14] | Potency [15] | Potency [16] | Potency [17] | Potency [18] | Potency [19]

Cc1cc(C)c(C(=O)P(=O)(C(=O)c2c(C)cc(C)cc2C)c2ccccc2)c(C)c1
inactive: Potency [1] | Potency [2] | Potency [3] | max response [4] -8.76% | Potency [5] | Potency [6] | Potency [7] | Potency [8] | Potency [9] | outcome [10] | Potency [11] | outcome [12] | Potency [13] | Potency [14] | Potency [15] | Potency [16] | Potency [17] | Potency [18] | Potency [19]

Cc1cnc[nH]1
inactive: Potency [1] | Potency [2] | Potency [3] | max response [4] -2.47% | Potency [5] | Potency [6] | Potency [7] | Potency [8] | Potency [9] | outcome [10] | Potency [11] | outcome [12] | Potency [13] | Potency [14] | Potency [20] | Potency [16] | Potency [17] | Potency [18] | Potency [19]

CCNc1nc(NC(C)C)nc(OC)n1
inactive: Potency [1] | Potency [2] | Potency [3] | max response [4] -7.59% | Potency [5] | Potency [6] | Potency [7] | Potency [8] | Potency [9] | outcome [10] | Potency [11] | outcome [12] | Potency [13] | Potency [14] | Potency [20] | Potency [16] | Potency [17] | Potency [18] | Potency [19]

CCCCOP(=O)(O)OCCCC
inactive: Potency [1] | Potency [2] | Potency [3] | max response [4] 0.827% | Potency [5] | Potency [6] | Potency [7] | Potency [8] | Potency [9] | outcome [10] | Potency [11] | outcome [12] | Potency [13] | Potency [14] | Potency [20] | Potency [16] | Potency [17] | Potency [18] | Potency [19]

c1ccc(N2CCNCC2)cc1
inactive: Potency [1] | Potency [2] | Potency [3] | max response [4] 16.9% | Potency [5] | Potency [6] | Potency [7] | Potency [8] | Potency [9] | outcome [10] | Potency [11] | Potency [13] | Potency [14] | Potency [15] | Potency [20] | Potency [16] | Potency [17] | Potency [18] | Potency [19]

C[C@]12CC[C@H]3[C@@H](CCC4=CC(=O)CC[C@@]43C)[C@@H]1CC[C@@H]2C(=O)O
inactive: Potency [1] | Potency [2] | Potency [3] | max response [4] 2.42% | Potency [5] | Potency [6] | Potency [7] | Potency [8] | Potency [9] | outcome [10] | Potency [11] | outcome [12] | Potency [13] | Potency [14] | Potency [20] | Potency [16] | Potency [17] | Potency [18] | Potency [19]

C[C@]12CC[C@H]3[C@@H](CC=C4C[C@@H](O)CC[C@@]43C)[C@@H]1CC[C@@H]2O
inactive: Potency [1] | Potency [2] | Potency [3] | max response [4] 8.6% | Potency [5] | Potency [6] | Potency [7] | Potency [8] | Potency [9] | outcome [10] | Potency [11] | outcome [12] | Potency [13] | Potency [14] | Potency [20] | Potency [16] | Potency [17] | Potency [18] | Potency [19]

O=NN1CCCCC1
inactive: Potency [1] | Potency [2] | Potency [3] | max response [4] 1.37% | Potency [5] | Potency [6] | Potency [7] | Potency [8] | Potency [9] | outcome [10] | Potency [11] | outcome [12] | Potency [13] | Potency [14] | Potency [15] | Potency [20] | Potency [16] | Potency [17] | Potency [18] | Potency [19]

C=C(C)[C@@H]1CC=C(C=O)CC1
inactive: Potency [1] | Potency [2] | Potency [3] | max response [4] -6.37% | Potency [5] | Potency [6] | Potency [7] | Potency [8] | Potency [9] | outcome [10] | Potency [11] | outcome [12] | Potency [13] | Potency [14] | Potency [15] | Potency [20] | Potency [16] | Potency [17] | Potency [18] | Potency [19]

Nc1cnn(-c2ccccc2)c(=O)c1Cl
inactive: Potency [1] | Potency [2] | Potency [3] | max response [4] 20.5% | Potency [5] | Potency [6] | Potency [7] | Potency [8] | Potency [9] | outcome [10] | Potency [11] | outcome [12] | Potency [13] | Potency [14] | Potency [15] | Potency [20] | Potency [16] | Potency [17] | Potency [18] | Potency [19]

Cc1cccc(C#N)c1
inactive: Potency [1] | Potency [2] | Potency [3] | max response [4] 6.99% | Potency [5] | Potency [6] | Potency [7] | Potency [8] | Potency [9] | outcome [10] | Potency [11] | outcome [12] | Potency [13] | Potency [14] | Potency [15] | Potency [20] | Potency [16] | Potency [17] | Potency [18] | Potency [19]

Clc1ccccc1N1CCNCC1
inactive: Potency [1] | Potency [2] | Potency [3] | max response [4] 7.31% | Potency [5] | Potency [6] | Potency [7] | Potency [8] | Potency [9] | outcome [10] | Potency [11] | outcome [12] | Potency [13] | Potency [14] | Potency [15] | Potency [20] | Potency [16] | Potency [17] | Potency [18] | Potency [19]

O=c1oc2ccccc2c(O)c1C1CCCc2ccccc21 (stereo unspecified)
inactive: Potency [1] | Potency [2] | Potency [3] | max response [4] 14.6% | Potency [5] | Potency [6] | Potency [7] | Potency [8] | Potency [9] | outcome [10] | Potency [11] | outcome [12] | Potency [13] | Potency [14] | Potency [20] | Potency [16] | Potency [17] | Potency [18] | Potency [19]
